Screen size: about 330,000 compounds; about 35 (0.01%) were called active.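 Rule for the calls: active = highest replicate inhibition of at least 50% and at least 75% of replicates reaching 50%; inconclusive = only one of the two criteria met; inactive = both criteria failed.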 A selection follows.

Chain of Cyclin-dependent kinase 5 (Homo sapiens) + Cyclin-dependent kinase 5 activator 1 (Homo sapiens) (Q00535 whole entry, looked up): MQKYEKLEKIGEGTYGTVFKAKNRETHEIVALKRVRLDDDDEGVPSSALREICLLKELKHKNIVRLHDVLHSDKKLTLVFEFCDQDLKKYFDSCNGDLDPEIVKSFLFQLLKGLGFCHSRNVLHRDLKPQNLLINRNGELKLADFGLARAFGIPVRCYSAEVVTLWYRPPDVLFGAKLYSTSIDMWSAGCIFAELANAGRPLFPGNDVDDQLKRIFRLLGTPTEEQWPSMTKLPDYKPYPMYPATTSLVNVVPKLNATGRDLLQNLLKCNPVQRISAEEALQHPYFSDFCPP
Chain of Cyclin-dependent kinase 5 (Homo sapiens) + Cyclin-dependent kinase 5 activator 1 (Homo sapiens) (Q15078 whole entry, looked up): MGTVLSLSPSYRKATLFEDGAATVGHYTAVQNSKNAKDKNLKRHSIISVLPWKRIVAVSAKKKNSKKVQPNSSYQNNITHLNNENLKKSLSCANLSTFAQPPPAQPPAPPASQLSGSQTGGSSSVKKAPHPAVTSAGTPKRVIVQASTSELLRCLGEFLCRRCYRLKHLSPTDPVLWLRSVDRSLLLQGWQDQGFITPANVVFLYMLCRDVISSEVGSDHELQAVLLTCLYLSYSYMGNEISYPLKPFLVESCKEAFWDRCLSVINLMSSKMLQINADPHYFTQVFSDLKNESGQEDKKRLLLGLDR

This test addresses Cyclin-dependent kinase 5 (Homo sapiens) + Cyclin-dependent kinase 5 activator 1 (Homo sapiens) (UniProt Q00535+Q15078). Kind of test: inhibitors of human CDK5/p35 kinase, primary screen, biochemical, single concentration (AID 488839).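 Note: plate controls were DMSO neutral control for no effect and GW8510 at 10 µM for full effect.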 As to conditions: Recombinant CDK5/p35, ADP-Glo luminescence, 60 min; at 10 µM; hits give high values.
Regarding `COC(=O)c1c(NC(=O)c2c(Cl)cnn2C)sc(C)c1C`, the inhibition (as a rule, the relative decrease from the control value, in per cent) is -2.29% (inactive).
Consider `O=c1[nH]c2ccc(S(=O)(=O)N3CCCC3)cc2[nH]1`, for which the inhibition was -0.663% (inactive).
For `CCOc1ccc(OCCSc2nc3ccccc3n2CC(=O)O)cc1`, the inhibition was 0.306% (inactive).
The same measure for `Cc1nc(-c2nnc(SCC(=O)Nc3cc(C(F)(F)F)cc(C(F)(F)F)c3)n2C)cs1`: -0.227% (inactive); for `CCCCCCCC(=O)OC(CN1CCCCCC1)CN1CCCC1=O` (configuration not stated): 0.855% (inactive).
The same measure for `CC(CC(=O)Nc1ccc(F)cc1F)S(=O)(=O)c1ccc2c(c1)NC(=O)CO2` (configuration not stated): 0.798% (inactive); for `COc1ccccc1NC(=O)C1CCCN(c2cc(C)nc3ncnn23)C1` (configuration not stated): 0.792% (inactive).
The same measure for `Cc1cccc(C)c1NC(=O)CNC(=O)C1CCCC1`: 0.783% (inactive); for `Cc1ccc(Nc2cc(=O)n(C3CCCCC3)c(=O)[nH]2)cc1C`: -0.561% (inactive); for `CC(C)NC(=O)COCc1cc(-c2ccc3c(c2)OCO3)on1`: -3.05% (inactive).
As for `CC(=O)Nc1ccc(OC(=O)COc2ccc(Br)cc2)cc1`, the inhibition is -1.45% (inactive).
In the case of `CCCNC(=O)c1c(Cl)cnn1-c1ccc(C)cc1`, the inhibition is -0.745% (inactive).
The same measure for `Cc1noc(C)c1NC(=O)Nc1ccc2c(c1)C(=O)N([C@H](C)CO)C[C@H](C)[C@@H](CN(C)S(=O)(=O)c1cn(C)cn1)O2`: 0.62% (inactive); for `O=C(CCc1nnc2ccc(NCc3ccco3)nn12)Nc1cc(F)ccc1F`: 0.605% (inactive).
As for `O=C(O)Cn1c(Cc2ccccc2)nc2ccccc21`, the inhibition was -0.592% (inactive).
To `COc1ccc(C2OC(=O)CC2C(=O)NC(C)C)cc1` (configuration not stated) belongs -11.3% (inactive); to `O=C(CC1Nc2ccccc2NC1=O)Nc1ccccc1` (configuration not stated), 1.13% (inactive); to `CCCCCCSc1ccc([C@@H]2[C@@H]3C(=O)N(CC)C(=O)[C@@H]3[C@]3(C(=O)OC)CCCCN23)cc1OC`, -6.06% (inactive).
For the molecule `Cc1ccccc1NS(=O)(=O)CCCCC(Cl)(Cl)Cl`, the inhibition is -0.0868% (inactive).
To `O=C(COc1coc(CN2CCN(c3ccccc3F)CC2)cc1=O)N1CCc2ccccc21` belongs 0.232% (inactive).
The same measure for `COc1ccc(Cl)cc1NC(=O)CN(C)CC(=O)Nc1ccc2c(c1)OCO2`: 1.26% (inactive).
To `O=Cc1c(N2CCN(c3cccc(Cl)c3)CC2)nc2ccccn2c1=O` belongs -1.83% (inactive); to `CN1CCN(S(=O)(=O)c2ccc(N3CCN(S(=O)(=O)c4cccs4)CC3)nc2)CC1`, -0.333% (inactive).
As for `CCC(C)c1ccccc1N1CC(C(=O)N2CCN(S(=O)(=O)c3ccc(F)cc3)CC2)CC1=O` (configuration not stated), the inhibition is 0.723% (inactive).
To `CC(C)[C@H](NC(=O)N1CCn2c1nc1ccccc12)C(=O)NC1CC1` belongs 2.48% (inactive); to `COc1cc(C(=O)N2CCN(S(=O)(=O)c3ccc(C(C)C)cc3)CC2)ccc1OCC(=O)N1CCOCC1`, -0.998% (inactive).
To `Cc1cccc(NC(=O)c2ccc(OCC(=O)NCc3ccccc3)cc2)c1C` belongs 0.801% (inactive); to `Cc1nc2c(-c3ccc(F)cc3)c(C)nn2c(C)c1CCC(=O)NCc1ccco1`, -0.00338% (inactive); to `CCc1ccc(C(=O)CSc2nnc(C)c(=O)[nH]2)cc1`, -0.74% (inactive).
To `Cc1cc(C)cc(Oc2nc3c(C)cccn3c(=O)c2/C=C(\C#N)C(=O)NC2CCS(=O)(=O)C2)c1` (configuration not stated) belongs 0.399% (inactive); to `CC(C)[C@H](NC(=O)N1CCn2c1nc1ccccc12)C(=O)NCCc1ccccc1`, 1.82% (inactive); to `COC(=O)c1ccccc1NC(=O)C1CCN(S(=O)(=O)c2cc(OC)ccc2OC)CC1`, 0.427% (inactive).
As for `N#Cc1ccc(C(=O)Nc2nc(-c3cccs3)c(C(=O)C(F)(F)F)s2)cc1`, the inhibition was -1.16% (inactive).
The same measure for `O=C(Cn1nc(Cc2cccnc2)c2ccccc2c1=O)NCC1CCCO1` (configuration not stated): -0.846% (inactive); for `CCOC(=O)Cc1c(C)nc2c(C#N)c(C)nn2c1C`: -2.18% (inactive); for `CC(C)CCN(C(=O)c1csnn1)C(C(=O)NC1CCCC1)c1ccccc1` (configuration not stated): 0.702% (inactive).
To `COCc1c(N)c(C)nc(Cl)c1C#N` belongs 11.1% (inactive); to `O=C(Cn1nc(C(=O)O)c2ccccc2c1=O)Nc1ccc(F)cc1`, 0.796% (inactive).
To `CCC(C)(C)NC(=O)C(c1ccc(OC)cc1)N(C(=O)CCC(=O)Nc1cc(C)on1)c1ccc(OC)cc1OC` (configuration not stated) belongs -0.155% (inactive); to `CCSc1ccccc1C(=O)NCc1ccc(OC)cc1`, 0.696% (inactive).
Take `COc1ccc(OC)c(/C(C)=N\NC(=O)c2cc3cc(Cl)ccc3n2C)c1`: the inhibition was 0.107% (inactive).
In the case of `CS(=O)(=O)N(CC(=O)N1CCCCCC1)c1cccc(Cl)c1Cl`, the inhibition was 0.703% (inactive).
To `CCOc1ccc(C(=O)NC2CCN(CC(=O)NCc3cccs3)CC2)cc1` belongs 1.1% (inactive).
For the molecule `CC(C)CCNC(=O)C1CCCN(S(=O)(=O)c2ccc(F)cc2)C1` (configuration not stated), the inhibition was -0.29% (inactive).
To `COc1ccc(-c2nc3n(c(=O)c2C#N)CCS3)c(OC)c1` belongs 0.425% (inactive); to `CC(Sc1nnnn1C)C(=O)NC(=O)NC1CCCCC1` (configuration not stated), -1.1% (inactive); to `CCc1c(C)nc2c(-c3ccccc3)c(C)nn2c1Nc1ccc(NC(C)=O)cc1`, 0.169% (inactive).
`CCN(C(=O)COC(=O)c1ccccc1O)c1cccc2ccccc12`: the inhibition was -1.97% (inactive).
To `COc1cccc(CC2(CO)CCCN(Cc3ccc(OC(F)F)cc3)C2)c1` (configuration not stated) belongs 0.552% (inactive).
To `Cc1ccc(C2SCC(=O)N2c2ccccc2)cc1` (configuration not stated) belongs 0.449% (inactive); to `COC(=O)Nc1ncc(CN2C(=O)c3ccccc3C2=O)s1`, 0.873% (inactive).
As to `CCC(C)NC(=O)Cn1nc(C(F)(F)F)c2c1CCC2` (configuration not stated), the inhibition was -1.07% (inactive).
`Cc1ccc(C)c(NS(=O)(=O)c2cc(Br)cnc2N)c1`: the inhibition was -0.401% (inactive).
Turning to `CSCCC(NS(=O)(=O)c1ccccc1F)C(=O)N1CC=C(c2ccccc2)CC1` (configuration not stated), the inhibition was 0.0413% (inactive).
To `CCCCCCCC[n+]1cccc(C(=O)N2c3c(nc(N)[nH]c3=O)NC(C)C2C)c1` (configuration not stated) belongs -4.49% (inactive); to `CC(OC(=O)Cc1ccc(F)cc1)C(=O)N1CCc2ccccc21` (configuration not stated), -7.94% (inactive).
The same measure for `O=C(O)/C(=C/c1cccnc1)NC(=O)c1ccccc1`: 1.62% (inactive).

The values above are taken from PubChem BioAssay AID488839 (Broad Institute, 2010).
